Several values for one entry are separate records, joined by “and”; a condition that tells them apart may be missing. Equal values may be shown once. Results filed as inconclusive are left out. Activity calls are given as the source filed them. Unless noted, the call rests on the fitted dose curve; in most records, active means well fitted curve in the direction sought with a large enough effect; inconclusive means small, poorly fitted or top-dose-only effect, or another doubt; inactive means no such curve, though single readings can be large; an effect the other way counts as inactive or inconclusive.
Tests used:
[1] = Confirmation and Secondary Assay for Modulators of Hemoglobin Beta Chain Splicing at IVS2 654 locus (AID 910);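 further: per-well total GFP intensity by laser scanning cytometry after 2-day treatment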;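 further: potency means the concentration at half of the fitted maximal effect; potency of activators that raise GFP signal by restoring correct splicing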
In short: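 HeLa cells stably carrying EGFP interrupted by mutant beta-globin IVS2-654 intron (CMV-driven) were treated with compound for 2 days at 37C; corrected splicing was scored as total peak GFP intensity per well (488 nm excitation, 500-520 nm emission).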

[2] = Cell Viability - LYMP2-001 (AID 921); further: nearly all actives have a fitted effect of over 70% in size; further: potency means the concentration at half of the fitted maximal effect
In short: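 Cellular ATP loss read by luciferase luminescence after 24 h compound exposure at 37 C in complete medium. LYMP2-001 lymphoblastoid cells, 2500/well; qHTS concentration-response data fitted with Hill equation for AC50.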

[3] = MultiTox-Fluor Cytotoxicity Assay - LYMP1-001 - Dead Cells (AID 946)
In short: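 Cytotoxicity as increased dead-cell protease fluorescence (bis-AAF-R110, 485/520 nm), read 60 min after MultiTox-Fluor reagent. Human lymphoblastoid line exposed 16 h; Hill-fitted AC50, with DMSO as 0% and 15 uM tetraoctylammonium bromide as 100%.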

[4] = MultiTox-Fluor Cytotoxicity Assay - LYMP1-001 - Live Cells (AID 947);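 further: 0% = DMSO only and full inhibition = tetraoctylammonium bromide control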
[5] = Cell Viability - LYMP1-002 - Assay at 16 hr (AID 948);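 further: 0% = DMSO alone and full effect = 92 µM tetraoctylammonium bromide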
In short: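 ATP luminescence (CellTiter-Glo) was measured after 16 hr compound exposure at 37 C of 2500 lymphoblastoid LYMP1-002 cells per well. Concentration-response curves were fitted with the Hill equation to give AC50.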

[6] = molecular target: Pyruvate kinase PKM (Homo sapiens) (UniProt P14618); assay: qHTS Assay for Activators of Human Muscle Pyruvate Kinase (AID 954; active means well fitted curve in the direction sought with a large enough effect, not every such curve was filed as active;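 further: 0% = uninhibited enzyme and -100% = no enzyme or full thiadiazolimine inhibition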)
Chain of Pyruvate kinase PKM (Homo sapiens) (P14618 whole entry, looked up): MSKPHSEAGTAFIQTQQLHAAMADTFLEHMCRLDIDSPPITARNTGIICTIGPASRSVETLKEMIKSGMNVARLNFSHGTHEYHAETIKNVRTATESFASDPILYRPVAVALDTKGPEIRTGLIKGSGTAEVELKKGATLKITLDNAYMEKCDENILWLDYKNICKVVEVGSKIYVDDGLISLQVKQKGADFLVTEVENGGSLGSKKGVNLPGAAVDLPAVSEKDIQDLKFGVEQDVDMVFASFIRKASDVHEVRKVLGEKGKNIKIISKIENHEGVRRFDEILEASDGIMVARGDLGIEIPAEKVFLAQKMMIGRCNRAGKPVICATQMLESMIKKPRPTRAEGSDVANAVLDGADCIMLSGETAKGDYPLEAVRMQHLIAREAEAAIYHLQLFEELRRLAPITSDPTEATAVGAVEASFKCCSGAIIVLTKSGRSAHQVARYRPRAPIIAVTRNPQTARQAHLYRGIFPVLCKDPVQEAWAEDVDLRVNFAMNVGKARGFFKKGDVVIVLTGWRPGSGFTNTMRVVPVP
In short: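 Human PKM2 activity is measured as ATP generation, detected by luciferase-coupled luminescence. The enzyme (0.1 nM) acts on 0.5 mM PEP and 0.1 mM ADP for 1 h at ambient temperature; data are normalized to uninhibited and full-inhibition wells.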

[7] = MultiTox-Fluor Cytotoxicity Assay - LYMP1-002 - Live Cells (AID 955);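 further: cells exposed to compound for 16 hours; on the % scale 0 is the no-effect control and ±100 the full control effect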
In short: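 Read-out is live-cell protease activity (cell-permeant GF-AFC substrate, fluorescence Ex/Em=405/510), where a decrease indicates acute toxicity. Human lymphoblastoid cells were treated 16 hours at 37 C in a concentration series, and AC50 values came from standard Hill modelling.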

[8] = MultiTox-Fluor Cytotoxicity Assay - LYMP1-002 - Dead Cells (AID 960); further: nearly all actives have a fitted effect of over 60% in size
In short: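 LYMP1-002 cells 2500/well; 5 hr 37 C pre-incubation; compound 16 hr 37 C; MultiTox-Fluor reagent 60 min RT; dead-cell fluor Ex/Em 485/520. Norm. to DMSO (0%) vs 15 uM tetraoctylammonium bromide (100%); Hill AC50.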

[9] = MultiTox-Fluor Cytotoxicity Assay - LYMP1-003 - Dead Cells (AID 961); further: nearly all actives have a fitted effect of over 70% in size
In short: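 Dead-cell protease release, detected as bis-AAF-R110 fluorescence at 485/520 nm, was measured in LYMP1-003 cells after 16 h compound treatment at 37 C. AC50 values came from Hill-modeled qHTS curves normalized to DMSO (0%) and 15 uM tetraoctylammonium bromide (100%).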

[10] = MultiTox-Fluor Cytotoxicity Assay - LYMP1-003 - Live Cells (AID 962);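 further: cells exposed to compound for 16 hours at 37 °C; 0% = DMSO only and full loss = 92 µM tetraoctylammonium bromide; cytotoxic hits lower the live-cell protease signal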
In short: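 qHTS, 1536-well; 2500 cells/well LYMP1-003; 5 hr 37 C settle; cpd 16 hr 37 C; MultiTox-Fluor reagent 60 min RT; live-cell protease fluor. 405/510; Hill-fit AC50; tetraoctylammonium bromide pos. ctrl.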

[11] = Cell Viability - LYMP1-003 - Assay at 24 hr (AID 963);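 further: plate controls were DMSO only for no effect and tetraoctylammonium bromide positive control for full effect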
In short: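 Cells seeded at 2500/well, 5 hr at 37 C; compounds added; 24 hr at 37 C; CellTiter-Glo added, 30 min room temperature; luminescence read. Decrease in ATP taken as cytotoxicity, AC50 from Hill modelling.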

[12] = Cell Viability - LYMP1-003 - Assay at 40 hr (AID 964); further: nearly all actives have a fitted effect of over 60% in size; further: potency means the concentration at half of the fitted maximal effect
In short: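 Cells were seeded at 2500 per well and incubated 5 hr at 37 C. Compounds were added across a concentration series and left 40 hr at 37 C. CellTiter-Glo was added for 30 min at room temperature before luminescence reading.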

[13] = Cell Viability - LYMP2-003 (AID 965);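 further: cells exposed to compounds for 24 h before reading; 0% = DMSO only and full effect = 92 µM tetraoctylammonium bromide; nearly all actives have a fitted effect of over 50% in size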
In short: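 CellTiter-Glo luminescence quantified ATP loss after 24 h compound treatment of LYMP2-003 lymphoblastoid cells at 37 C. Titration series were fitted with the standard Hill equation to give AC50.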

[14] = Cell Viability - LYMP2-005 (AID 967);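 further: series mostly up to about 92 µM; plate controls were DMSO only for no effect and 92 µM tetraoctylammonium bromide control for full effect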
In short: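 LYMP2-005 human lymphoblastoid cells (2500/well) were treated with compounds for 24 h at 37 C. Intracellular ATP was then measured by CellTiter-Glo luminescence after 30 min at room temperature. AC50 values came from Hill-equation fits of qHTS concentration-response data.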

[15] = qHTS Assay for Identification of Small Molecule Agonists for Hypoxia Response Element Signaling Pathway (AID 914; active means well fitted activation curve with a large enough effect in the signal ratio, with a control signal flat, not every such curve was filed as active; the % refers to the signal ratio; further: potency means the concentration at half of the fitted maximal effect; on activation: % of control where 0% means no effect); details: ME-180 (cervical carcinoma) HRE-bla reporter, beta-lactamase ratio, CoCl2, 17 h; activation: hits give high values
In short: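 A beta-lactamase reporter under hypoxia response element control in ME-180 cells served as the system. Compound titrations plus EC50 CoCl2 ran 17 h at 37 degrees Celsius; AC50 values were fitted from %Activity.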

[16] = qHTS Assay for Identification of Small Molecule Antagonists for Thrombopoietin (TPO) Signaling Pathway (AID 918); details: TPO-dependent cell signaling reporter, antagonist mode; further: potency means the concentration at half of the fitted maximal effect; nearly all actives have a fitted effect of over 60% in size
In short: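 Ba/F3 (murine, hTPO-R, GPIIb-luc reporter); overnight IL-3 withdrawal; cpd + TPO 26 pM final (EC50); 24 h 37 C/5% CO2; Steadylite luminescence after 10 min RT.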

[17] = molecular target: Muscarinic acetylcholine receptor M1 (Rattus norvegicus) (UniProt P08482); assay: qHTS Assay for Antagonists of Acetylcholine Muscarinic M1 Receptor: Kinetic Measurement of Intracellular Calcium Response (AID 943); further: nearly all actives have a fitted effect of over 75% in size; further: potency means the concentration at half of the fitted maximal effect
Chain of Muscarinic acetylcholine receptor M1 (Rattus norvegicus) (P08482 whole entry, looked up): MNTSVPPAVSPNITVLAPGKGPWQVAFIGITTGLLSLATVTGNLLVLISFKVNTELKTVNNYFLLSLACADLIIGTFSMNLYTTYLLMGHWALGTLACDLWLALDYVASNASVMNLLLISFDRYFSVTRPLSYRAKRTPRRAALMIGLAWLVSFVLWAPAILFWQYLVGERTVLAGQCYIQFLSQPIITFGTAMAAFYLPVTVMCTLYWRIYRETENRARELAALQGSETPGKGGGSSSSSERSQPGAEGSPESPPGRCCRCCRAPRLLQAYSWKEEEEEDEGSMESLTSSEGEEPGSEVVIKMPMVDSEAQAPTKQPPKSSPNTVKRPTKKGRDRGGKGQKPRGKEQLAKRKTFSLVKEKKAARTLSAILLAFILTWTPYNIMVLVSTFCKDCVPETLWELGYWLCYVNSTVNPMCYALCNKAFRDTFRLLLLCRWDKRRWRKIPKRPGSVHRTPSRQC
In short: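 Rat M1-CHO cells, 2000/well, overnight → Fluo-4 no-wash dye with probenecid, 1 h 37C → compound 10 min, room temp → basal read 6 s → carbachol EC80 (100 nM) → 4 min kinetic read; peak/basal.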

[18] = molecular target: Muscarinic acetylcholine receptor M1 (Rattus norvegicus) (UniProt P08482); assay: qHTS Assay for Antagonists of Acetylcholine Muscarinic M1 Receptor: Measurement of IP-One Response (AID 944); further: nearly all actives have a fitted effect of over 75% in size; further: potency means the concentration at half of the fitted maximal effect
In short: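 M1-CHO (rat), 2000 cells/well, overnight recovery; cpd 10 min; carbachol EC80 (200 nM), 30 min, HEPES buffer + 50 mM LiCl pH 7.4; IP-One HTRF, Ex 337, Em 620/665 nm.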

[19] = Cell Viability - LYMP2-004 (AID 966);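 further: plate controls were DMSO only for no effect and tetraoctylammonium bromide control for full effect; nearly all actives have a fitted effect of over 65% in size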
In short: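 Cells seeded 2500/well, rested 5 hr at 37 C, dosed across a concentration series, incubated 24 hr at 37 C, then CellTiter-Glo added for 30 min at room temperature and luminescence read. Hill fitting gave AC50.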

[20] = molecular target: Pyruvate kinase (Leishmania mexicana) (UniProt Q27686); assay: qHTS Validation Assay for Activators of Leishmania Mexicana Pyruvate Kinase (AID 959)
Chain of Pyruvate kinase (Leishmania mexicana) (Q27686 2-499 E452W): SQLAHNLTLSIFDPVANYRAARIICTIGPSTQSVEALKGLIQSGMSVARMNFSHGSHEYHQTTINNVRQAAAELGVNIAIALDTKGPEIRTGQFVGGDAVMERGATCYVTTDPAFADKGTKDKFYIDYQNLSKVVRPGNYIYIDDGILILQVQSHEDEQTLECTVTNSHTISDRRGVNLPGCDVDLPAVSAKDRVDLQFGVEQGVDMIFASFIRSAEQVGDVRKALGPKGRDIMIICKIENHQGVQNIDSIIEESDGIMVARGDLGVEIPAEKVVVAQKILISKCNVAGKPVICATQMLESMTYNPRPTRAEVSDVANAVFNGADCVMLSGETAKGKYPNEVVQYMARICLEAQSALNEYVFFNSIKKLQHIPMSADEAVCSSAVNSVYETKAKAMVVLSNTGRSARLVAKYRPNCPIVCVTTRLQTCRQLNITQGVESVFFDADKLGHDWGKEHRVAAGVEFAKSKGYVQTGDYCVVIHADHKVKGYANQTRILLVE
In short: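 Compounds are tested as eight-point concentration series. Reactions contain 0.2 nM LmPYK E451W, 0.5 mM PEP, 0.1 mM ADP, 7 mM MgCl2 and 50 mM KCl at pH 7.2, run 1 h at room temperature, then read by PKLight luminescence.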

NC(=O)c1cnccn1
inactive: Potency [1] | Potency [2] | outcome [3] | outcome [4] | outcome [5] | outcome [6] | outcome [7] | outcome [8] | outcome [9] | outcome [10] | outcome [11] | Potency [12] | outcome [13] | outcome [14]

Cn1cnc([N+](=O)[O-])c1Sc1ncnc2nc[nH]c12
inactive: outcome [3] | outcome [4] | outcome [5] | outcome [6] | outcome [7] | outcome [8] | outcome [9] | outcome [10]
active: Potency [1] 1.58 µM | Potency [2] 39.8 µM | Potency [12] 2.51 µM

Cc1cc2c(C(C)C)c(O)c(O)c(C=O)c2c(O)c1-c1c(C)cc2c(C(C)C)c(O)c(O)c(C=O)c2c1O
inactive: Potency [1]

CCOC(=O)N1CCC(=C2c3ccc(Cl)cc3CCc3cccnc32)CC1
inactive: Potency [1] | outcome [6]
active: Potency [15] 15.8 µM

CN1CCN(CCCN2c3ccccc3Sc3ccc(C(F)(F)F)cc32)CC1
inactive: Potency [1] | outcome [6]
active: Potency [16] 15.8 µM

CCc1ccc(CCOc2ccc(CC3SC(=O)NC3=O)cc2)nc1 (stereo not drawn)
inactive: Potency [1]

CCCc1nc2c(C)cc(-c3nc4ccccc4n3C)cc2n1Cc1ccc(-c2ccccc2C(=O)O)cc1
inactive: Potency [1]

CCCCNc1cc(C(=O)O)cc(S(N)(=O)=O)c1Oc1ccccc1
inactive: Potency [1] | Potency [17] | Potency [18] | outcome [6]

CCCC(CCC)C(=O)O
inactive: Potency [1] | Potency [2] | outcome [3] | outcome [5] | outcome [6] | outcome [7] | outcome [9] | outcome [10] | outcome [11] | Potency [12] | outcome [13] | outcome [19] | outcome [14]

O=C(O)COCCN1CCN(C(c2ccccc2)c2ccc(Cl)cc2)CC1 (stereo not drawn)
inactive: Potency [1]

CCN(CC)CCCC(C)Nc1ccnc2cc(Cl)ccc12 (stereo not drawn)
inactive: Potency [1]

Cc1ccccc1C(OCCN(C)C)c1ccccc1 (stereo not drawn)
inactive: Potency [1]

CCCc1nn(C)c2c(=O)[nH]c(-c3cc(S(=O)(=O)N4CCN(C)CC4)ccc3OCC)nc12
inactive: Potency [1]

CC(=O)Oc1ccccc1C(=O)O
inactive: Potency [1] | Potency [2] | outcome [3] | outcome [4] | outcome [5] | outcome [6] | outcome [7] | outcome [8] | outcome [9] | outcome [10] | outcome [11] | Potency [12] | outcome [13] | outcome [19] | outcome [14]

CC(C[N+](C)(C)C)OC(N)=O (stereo not drawn)
inactive: Potency [1]

NS(=O)(=O)c1cc2c(cc1Cl)NC=NS2(=O)=O
inactive: Potency [1] | activation [15] 13.9% and 2.11% and -1.51% | Potency [2] | outcome [3] | outcome [4] | outcome [5] | outcome [6] | outcome [7] | outcome [9] | outcome [10] | outcome [11] | Potency [12] | outcome [13] | outcome [19] | outcome [14]

Nc1ccc(S(=O)(=O)Nc2ccnn2-c2ccccc2)cc1
inactive: Potency [1] | Potency [18] | outcome [6]

Cc1cnc(NC(=O)C2=C(O)c3ccccc3S(=O)(=O)N2C)s1
inactive: Potency [1]

N=c1nc(N2CCCCC2)cc(N)n1O
inactive: Potency [1] | Potency [17] | Potency [18] | outcome [6]

CC(C)(C)NCC(O)c1ccc(O)c(CO)c1 (stereo not drawn)
inactive: Potency [1]

CCn1cc(C(=O)O)c(=O)c2cc(F)c(N3CCNC(C)C3)c(F)c21 (stereo not drawn)
inactive: Potency [1]

NCCc1ccc(O)c(O)c1
inactive: Potency [1] | Potency [17] | Potency [18] | outcome [6]

O=c1[nH]cnc2[nH]ncc12
inactive: Potency [1] | Potency [2] | outcome [3] | outcome [4] | outcome [5] | outcome [6] | outcome [7] | outcome [8] | outcome [9] | outcome [10] | outcome [11] | Potency [12] | outcome [13] | outcome [19] | outcome [14]

OC(CN1CCC(Cc2ccc(F)cc2)CC1)c1ccc(Cl)cc1 (stereo not drawn)
inactive: outcome [6]
active: Potency [17] 0.398 µM | Potency [18] 7.94 µM

Nc1nc2ccc(OC(F)(F)F)cc2s1
inactive: outcome [6] | outcome [20]

Clc1cccc(Cl)c1NC1=NCCN1
inactive: outcome [6]

O=C1CCc2cc(OCCCCc3nnnn3C3CCCCC3)ccc2N1
inactive: Potency [1] | outcome [6]

Cc1[nH]c(=O)c(C#N)cc1-c1ccncc1
inactive: outcome [6]

CCOC(=O)C1=C[C@@]2(CC)CCCN3CCc4c(n1c1ccccc41)[C@H]32
inactive: Potency [18] | outcome [6]

N#Cc1ccc(C(c2ccc(C#N)cc2)n2cncn2)cc1
inactive: activation [15] -2.88%

Cc1[nH]c(=O)c(C#N)cc1-c1ccc2nccn2c1
inactive: Potency [18] | outcome [6]

Cc1oncc1C(=O)Nc1ccc(C(F)(F)F)cc1
inactive: Potency [1] | outcome [6]

N[C@@H]1CONC1=O
inactive: outcome [6]

NC[C@H](O)c1ccc(O)c(O)c1
inactive: outcome [6]

CC(C)(Sc1ccc(CCN(CCCCC2CCCCC2)C(=O)NC2CCCCC2)cc1)C(=O)O
inactive: Potency [17] | Potency [18] | outcome [6]

NC(N)=NC(=O)c1nc(Cl)c(N)nc1N
inactive: Potency [1] | outcome [3] | outcome [4] | outcome [5] | outcome [6] | outcome [7] | outcome [8] | outcome [9] | outcome [10] | outcome [11] | Potency [12] | outcome [13] | outcome [19] | outcome [14]

NNCCc1ccccc1
inactive: Potency [1] | outcome [6]

COc1ccc2nc(S(=O)Cc3ncc(C)c(OC)c3C)[nH]c2c1 (stereo not drawn)
inactive: activation [15] -6.85% and -23.9%

CNC[C@H](O)c1cccc(O)c1
inactive: Potency [17] | Potency [18] | outcome [6]

Nc1nc2c(ncn2COCCO)c(=O)[nH]1
inactive: outcome [6]

Cc1ccc(N(CC2=NCCN2)c2cccc(O)c2)cc1
inactive: Potency [1] | Potency [18] | outcome [6]

Cc1cn[nH]c1
inactive: outcome [6]

CC(C)NCC(O)COc1ccc(COCCOC(C)C)cc1 (stereo not drawn)
inactive: Potency [18] | outcome [6]

O=c1n(CCCN2CCN(c3cccc(Cl)c3)CC2)nc2ccccn12
inactive: Potency [1] | Potency [18] | outcome [6]

O=NN(CCCl)C(=O)NCCCl
inactive: Potency [1] | outcome [6]

C[C@]12CCC(=O)C=C1CC[C@@H]1[C@@H]2[C@@H](O)C[C@@]2(C)[C@H]1CC[C@]2(O)C(=O)CO
inactive: Potency [18] | outcome [6]

C1COC(NC(C2CC2)C2CC2)=N1
inactive: Potency [17] | Potency [18] | outcome [6]
